“And” between values parts separate entries of the source, which are not always exact repeats. Equal entries are not always repeated. Records with an inconclusive call do not appear. Values without a mark were called inactive. The source made the active and inactive calls. Calls follow the shape of the dose curve; as a rule, active = well fitted curve in the direction sought with a large enough effect; inconclusive = small, poorly fitted or top-dose-only effect, or another doubt; inactive = no such curve, though single readings can be large; an effect the other way counts as inactive or inconclusive.

Test [1] addresses Cellular tumor antigen p53 (Homo sapiens) (UniProt P04637). The test can be described thus: Primary qHTS for small molecule compounds that upregulate eGFP-tagged delta133p53alpha (in N-terminal) cells. (AID 2060322). Also: nearly all actives have a fitted effect of over 75% in size. Also: potency is read from the fitted curve at half-maximal effect.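 As to activation: series mostly up to about 56 µM; 0% = DMSO vehicle and 100% = reference activator.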 The following applies: NCI-H358 eGFP-delta133p53alpha fluorescence, 24 h; activation: hits give high values. In short, it runs like this:
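NCI-H358 cells pre-induced 24 h with 10 ng/ml doxycycline to express N-terminal eGFP-delta133p53alpha, then dosed 24 h at 37C without doxycycline; fixed, Hoechst-stained, GFP intensity by laser scanning cytometry, normalized to DMSO (0%) and 57.5 uM 5-azacytidine (100%).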
A general note: qHTS replaces the single test concentration by a dilution series.

In test [2] the target is Aldehyde dehydrogenase, mitochondrial (Homo sapiens) (UniProt P05091). The test can be described thus: qHTS for Inhibitors of the Aldehyde Dehydrogenase Family (ALDH2) Primary screen (AID 2061308).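 Also: plate controls were vehicle for no effect and reference inhibitor for full effect; nearly all actives have a fitted effect of over 55% in size.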
Test [3] has as its target Retinaldehyde dehydrogenase 3 (Homo sapiens) (UniProt P47895). The test can be described thus: qHTS for Inhibitors of the Aldehyde Dehydrogenase Family (ALDH1A3) Primary screen (AID 2061315).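 Also: plate controls were DMSO vehicle for no effect and reference inhibitor for full effect.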
The target is the same in test [4]. The experiment in a line: qHTS for Inhibitors of the Aldehyde Dehydrogenase Family (ALDH1A3) Validation screen (AID 2061312). Also: % is scaled to controls: 0 for no effect and ±100 for the full control effect; nearly all actives have a fitted effect of over 45% in size.
Test [5] can be described thus: BET inhibitor-based combinations targeting novel dependencies in MECOM-rearranged (r) AML: MV-4-11 cell line (AID 2202233). Also: nearly all actives have a fitted effect of over 45% in size. Also: potency is read from the fitted curve at half-maximal effect. In short, it runs like this: (§1)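 Seeding density was 500 cells/well, and drug exposure lasted 48 hr under standard culture conditions. Read-out used CellTiter-Glo reagent with a 15 min room-temperature incubation before luminescence measurement; AUC and Z-AUC summarize the normalized responses.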

Test [6] is described as follows: BET inhibitor-based combinations targeting novel dependencies in MECOM-rearranged (r) AML: UCSD-AML1 cell line (AID 2202235). Also: nearly all actives have a fitted effect of over 40% in size. Also: potency is read from the fitted curve at half-maximal effect. In a few lines:
as §1

Test [7] can be described thus: BET inhibitor-based combinations targeting novel dependencies in MECOM-rearranged (r) AML: SET-2 cell line (AID 2202231). Also: nearly all actives have a fitted effect of over 35% in size. Also: potency is read from the fitted curve at half-maximal effect.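 As to viability: plate controls were DMSO treated cells for no effect and wells without cells for full effect.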 The following applies: SET-2 AML cells viability, CellTiter-Glo luminescence, 48 h; viability: hits give low values, concentration not given here. In short, it runs like this: (§2)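 Readout: CellTiter-Glo luminescence. Exposure: 48 h, 11 concentrations, 500 cells/well. Metric: AUC and within-line Z-AUC after DMSO/empty-well normalization.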
On the technique in general: In ATP-based viability assays light output follows the ATP content of the culture.

Test [8] can be described thus: BET inhibitor-based combinations targeting novel dependencies in MECOM-rearranged (r) AML: OCI-AML3 cell line (AID 2202232). Also: nearly all actives have a fitted effect of over 35% in size. Also: potency is read from the fitted curve at half-maximal effect. To be noted: Potency: OCI-AML3 viability. In a few lines: as §2
A short description of test [9]: BET inhibitor-based combinations targeting novel dependencies in MECOM-rearranged (r) AML: HNT-34 cell line (AID 2202234). Also: nearly all actives have a fitted effect of over 35% in size. Also: potency is read from the fitted curve at half-maximal effect. In short, it runs like this:
as §1

A short description of test [10]: BET inhibitor-based combinations targeting novel dependencies in MECOM-rearranged (r) AML: AML-191 cell line (AID 2202236; also: nearly all actives have a fitted effect of over 35% in size; also: potency is read from the fitted curve at half-maximal effect). In a few lines: as §2
Test [11] is described as follows: BET inhibitor-based combinations targeting novel dependencies in MECOM-rearranged (r) AML: AML-194 cell line (AID 2202237; also: nearly all actives have a fitted effect of over 40% in size; also: potency is read from the fitted curve at half-maximal effect). In short, it runs like this: as §2

Chain of Cellular tumor antigen p53 (Homo sapiens) (P04637 whole entry, looked up): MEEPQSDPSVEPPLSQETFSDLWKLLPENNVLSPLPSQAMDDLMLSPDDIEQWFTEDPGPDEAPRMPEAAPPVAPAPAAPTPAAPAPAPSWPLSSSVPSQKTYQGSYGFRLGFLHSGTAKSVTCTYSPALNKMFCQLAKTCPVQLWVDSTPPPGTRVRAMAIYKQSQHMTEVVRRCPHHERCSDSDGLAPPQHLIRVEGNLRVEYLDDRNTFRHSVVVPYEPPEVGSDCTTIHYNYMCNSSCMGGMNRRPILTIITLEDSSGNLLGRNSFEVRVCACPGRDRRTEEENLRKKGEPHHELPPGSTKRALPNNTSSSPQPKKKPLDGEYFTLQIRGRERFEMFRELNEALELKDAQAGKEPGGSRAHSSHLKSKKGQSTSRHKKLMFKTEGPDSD

As to `CN1CCN(c2nc3ccccc3nc2Cl)CC1`, the activation in test [1] was 1%. The Potency result in [2] and in test [3] was “inactive” each time.

On to `Cc1ccccc1CN1CCC(N2CCC(n3c(=O)[nH]c4ccccc43)CC2)CC1`, for which the activation in test [1] is -15.8%. Also, the Potency result in test [2], in [4] and in test [3] was “inactive” throughout.

With `Cc1c(C(=O)Nc2cccc(C(F)(F)F)c2)cc(-c2ccccc2)n1CCCN1CCOCC1`, the activation in [1] is -17.9% and -8.11%. In addition, the Potency result in test [2], in [4], in test [3] and in test [6] was “inactive” each time. The Potency in test [5] is 20900 nM (active).

`Cc1sc2c(c1C)C(c1ccc(Cl)cc1)=NC(CC(=O)Nc1ccc(O)cc1)c1nnc(C)n1-2` (configuration not stated): the activation in test [1] is -21.2%. In addition, the Potency entry in test [2], in test [4] and in test [3] was “inactive” each time. Besides, the Potency in [7] was 1320 nM (active); in test [8], 263 nM (active); in test [5] it was 296 nM (active); in test [6], 742 nM (active).

`CCC1=CC2CN3CCc4c([nH]c5ccccc45)[C@@](C(=O)OC)(C2)[C@@H]13`: the activation in test [1] was 6.11%. Also, the Potency result in test [2] and in test [3] was “inactive” each time.

By viability is commonly meant a read-out of living cells in per cent, often relative to untreated cells. With `CCc1c(C(=O)C(N)=O)c2c(OCC(=O)O)cccc2n1Cc1ccccc1`, in test [1], the activation is -24.6% and -2.39%. Further, the Potency entry in test [2], in test [4], in test [3], in [8], in test [5] and in test [9] was “inactive” in each case. For the same molecule, the Potency result in test [6] and in test [10] was “inactive” throughout. In addition, the viability in test [7] was 113%.

Take `C/C=C1/CN2CC[C@]34C(=Nc5ccccc53)[C@@H]2C[C@@H]1[C@H]4C(=O)OC`: the activation in test [1] was 17.9%. For the same molecule, the Potency result in test [2] and in test [3] was “inactive” throughout.

In the case of `CC[C@H]1/C=C\C=C/C[C@@H](C)[C@H](O)[C@@](C)(O)C(=O)[C@@H](C)[C@H](O)[C@@H](C)C(=O)[C@@H](C)[C@H](O)[C@@H](C)/C=C\C(=O)O[C@@H]2[C@H](C)[C@H](CC1)O[C@]1(CC[C@H](C)[C@H](C[C@@H](C)O)O1)[C@H]2C`, in test [1], the activation is 26.3%. The Potency entry in test [2], in [4] and in test [3] was “inactive” in each case. In addition, the Potency in test [7] is 4170 nM (active); in test [5] it was 26.3 nM (active); in [9], 46.8 nM (active).

Take `CC(=O)N1N=C(c2ccc(N)cc2)c2cc3c(cc2C[C@H]1C)OCO3`: the activation in test [1] is -0.955%. The Potency entry in [2], in test [4], in test [3], in [8], in [6] and in test [11] was “inactive” each time. Besides, the viability in test [7] is 93.4%.

Turning to `CCOc1ccccc1-n1c(C(C)N2CCN(C(=O)COc3ccc(Cl)cc3)CC2)nc2ccccc2c1=O` (configuration not stated), the activation in test [1] was 0.955%. The Potency entry in test [2], in test [4] and in [3] was “inactive” each time. For the same molecule, the Potency is 1320 nM (active) in [7], 3320 nM (active) in test [9], 2630 nM (active) in test [10] and 4680 nM (active) in [11].

As to `CC(=O)OC[C@]12C[C@H](OC(C)=O)C(C)=C[C@H]1O[C@@H]1[C@H](O)[C@@H](O)[C@@]2(C)[C@]12CO2`, the Potency in [1] was 467 nM (active). Besides, the Potency entry in [2] and in test [3] was “inactive” in each case.

For the molecule `O=C(Oc1ccc([N+](=O)[O-])cc1)N1CCN(Cc2cccc(Oc3ccccc3)c2)CC1`, the activation in [1] is 1.36% and 1.43%. Further, the Potency result in [2], in test [4], in [3], in test [8], in test [9] and in [6] was “inactive” each time. Moreover, the Potency result in test [10] and in test [11] was “inactive” throughout. The viability in [7] was 110%.

As for `O=C1C=CC[C@@H]2[C@H]3CCCN4CCC[C@@H](CN12)[C@@H]34`, the activation in test [1] was -8.56% and -6.68%. The Potency entry in [2], in test [4], in test [3], in [8], in test [5] and in [9] was “inactive” throughout. In addition, the Potency entry in [10] was “inactive”. Further, the viability in test [7] is 108%.

As to `COC1CC(O[C@H]2CC[C@@]3(C)C(=CCC4C3C(O)[C@@H](O)[C@]3(C)[C@@H](C(C)=O)CC[C@]43O)C2)OC(C)C1OC1CC(OC)C(OC2OC(C)C(O)C(O)C2O)C(C)O1` (some centres not stated), in test [1], the activation was -14.5%. Also, the Potency entry in [2] and in test [3] was “inactive” in each case.

For the molecule `C=CC/C=C\C/C=C\CCCCCCCc1cc(O)cc(O)c1`, in test [1], the activation is -9.92%. Also, the Potency result in [2] and in test [3] was “inactive” each time.

For `CCC(C)(C#N)O[C@@H]1O[C@H](CO)[C@@H](O)[C@H](O)[C@H]1O` (some centres not stated), the activation in [1] is 16.8%. In addition, the Potency result in test [2] and in test [3] was “inactive” each time.

Regarding `CCOP(=O)(OCC)Oc1ccc2c(C)cc(=O)oc2c1`, the activation in test [1] was 6.33%. Moreover, the Potency result in test [2] and in test [3] was “inactive” each time.

For the molecule `C=CC(C)(C)C12C=C(O)C(=O)N3/C(=C\c4cnc[nH]4)C(=O)NC31N(OC)c1ccccc12` (configuration not stated), in test [1], the Potency is 4650 nM (active). Moreover, the Potency result in test [2] and in test [3] was “inactive” in each case.

Values taken from PubChem BioAssay (NCATS).
